In PubChem BioAssay (NCATS):
Records with an inconclusive call do not appear. Calls of active or inactive are those of the source. Unless noted, the call rests on the fitted dose curve; in most records, active means well fitted curve in the direction sought with a large enough effect; inconclusive means small, poorly fitted or top-dose-only effect, or another doubt; inactive means no such curve, though single readings can be large; an effect the other way counts as inactive or inconclusive.

Key:
[1] = S16 Schwann cell PMP22 intronic element firefly luciferase assay (AID 624032); further: nearly all actives have a fitted effect of over 30% in size; further: potency means the concentration at half of the fitted maximal effect
Summary of the method: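 Rat S16 Schwann cells stably carrying firefly luciferase driven by a PMP22 intronic element, in 10% FBS, treated 24 h at 37 C. ONE-Glo luminescence normalized to PTC124 control and DMSO (0%); curves classed by r2, magnitude and activity.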

[2] = S16 Schwann cell PMP22 intronic element beta-lactamase assay (AID 624044; calls by dose curve; further: nearly all actives have a fitted effect of over 15% in size; further: potency means the concentration at half of the fitted maximal effect)
Summary of the method: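 Beta-lactamase reporter under a PMP22 intronic regulatory element in stable S16 rat Schwann cells; 24 h compound exposure. 460 nm blue signal normalized between DMSO (0%) and potassium clavulanate, with 535 nm FRET tracking viability; curves classed by r2 and response.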

[3] = target: Glutaminase kidney isoform, mitochondrial (Homo sapiens) (UniProt O94925); assay: qHTS for Inhibitors of Glutaminase (GLS): LOPAC Validation (AID 624146);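 further: glutamate product detected by oxidase and peroxidase coupled Amplex red fluorescence gain; series mostly up to about 46 µM; nearly all actives have a fitted effect of over 60% in size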
Glutaminase kidney isoform, mitochondrial (Homo sapiens), sequence (O94925 whole entry, looked up, canonical isoform): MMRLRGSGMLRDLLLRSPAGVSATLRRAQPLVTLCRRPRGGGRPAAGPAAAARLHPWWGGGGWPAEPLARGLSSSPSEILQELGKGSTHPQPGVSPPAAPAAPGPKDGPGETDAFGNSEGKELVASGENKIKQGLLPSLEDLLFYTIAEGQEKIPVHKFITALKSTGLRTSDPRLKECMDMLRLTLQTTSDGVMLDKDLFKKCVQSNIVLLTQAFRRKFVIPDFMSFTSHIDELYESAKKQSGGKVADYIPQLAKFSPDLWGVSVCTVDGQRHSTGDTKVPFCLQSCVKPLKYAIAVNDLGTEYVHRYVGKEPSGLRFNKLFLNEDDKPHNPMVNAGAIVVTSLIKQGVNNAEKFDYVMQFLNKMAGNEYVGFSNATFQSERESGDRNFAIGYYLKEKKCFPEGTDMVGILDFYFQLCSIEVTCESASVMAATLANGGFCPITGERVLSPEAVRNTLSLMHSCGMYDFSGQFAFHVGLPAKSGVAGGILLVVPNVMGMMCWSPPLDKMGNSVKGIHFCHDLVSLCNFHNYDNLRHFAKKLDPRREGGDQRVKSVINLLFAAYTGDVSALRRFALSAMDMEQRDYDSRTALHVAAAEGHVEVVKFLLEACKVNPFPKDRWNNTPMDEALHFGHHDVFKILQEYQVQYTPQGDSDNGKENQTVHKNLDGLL
Summary of the method: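 hKGA in 45 mM KH2PO4 (pH 8.2), 0.02% Tween-20 with compound, then 1mM L-Glutamine (stock as added) plus glutamate oxidase/HRP/Amplex red coupling mix. Fluorescence read initially and after 30 min at RT; signal change reflects glutamate formation.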

[4] = qHTS of Trypanosoma Brucei Inhibitors: LOPAC Validation (AID 624147)
Summary of the method: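 T. brucei PYK with substrate was exposed to pin-transferred compounds across a concentration series, then started with 130 uM ADP (final). After 45 min at room temperature, Kinase-Glo Plus luminescence was read, normalized and curve-fitted.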

[5] = target: Glucagon-like peptide 1 receptor (Homo sapiens) (UniProt P43220); assay: qHTS of GLP-1 Receptor Agonists: LOPAC Validation (AID 624148);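 further: higher luminescence signal means agonism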
Glucagon-like peptide 1 receptor (Homo sapiens), sequence (P43220 whole entry, looked up): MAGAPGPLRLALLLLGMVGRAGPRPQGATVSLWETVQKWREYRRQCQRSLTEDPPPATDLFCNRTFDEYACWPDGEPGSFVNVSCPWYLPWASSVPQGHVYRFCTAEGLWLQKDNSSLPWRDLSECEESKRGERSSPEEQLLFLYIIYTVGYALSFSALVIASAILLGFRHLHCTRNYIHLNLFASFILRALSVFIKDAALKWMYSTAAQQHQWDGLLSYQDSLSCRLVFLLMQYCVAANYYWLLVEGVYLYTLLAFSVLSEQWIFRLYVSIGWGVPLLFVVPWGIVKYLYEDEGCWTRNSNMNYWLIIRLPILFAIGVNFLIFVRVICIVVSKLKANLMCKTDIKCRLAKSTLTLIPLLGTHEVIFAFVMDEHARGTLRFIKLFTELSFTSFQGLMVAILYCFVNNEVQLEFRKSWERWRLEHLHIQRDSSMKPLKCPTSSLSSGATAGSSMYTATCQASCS
Summary of the method: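 HEK293 cells stably co-expressing GLP-1R and a cAMP-responsive luciferase reporter, plated 12 hours before compound, then incubated 4-6 hr at 37 deg C. Luminescence read 12 min after detection reagent.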

[6] = qHTS of Nrf2 Activators: LOPAC Validation (AID 624149)
Summary of the method: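 AREc32_Fluc cells, 1000/well, OPTI-MEM + 5% FBS, o/n 37 deg C 5% CO2; compound pin-transfer, 24 hr 37 deg C; Steady-Glo 30 min RT, luminescence read.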

[7] = HTS Assay for Allosteric Antagonists of the Human D2 Dopamine Receptor: Hit Validation in HTRF (AID 624455)
Summary of the method: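 HTRF read-out; cells stably expressing D1 receptor; hits scored for inhibition of D1-mediated response. Primary screen: calcium flux, force-coupled inducible Hek293 Trex D2 line, antagonism vs EC80 dopamine.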

Measured: Potency

CN1[C@@H]2CC[C@H]1CC(OC(c1ccccc1)c1ccccc1)C2 (some centres undefined)
inactive: [1] | [2]

Cc1cc(O)c2ccccc2c1O
inactive: [2]
active: [1] 25.6 µM

COC(=O)C1=C(C)NC(C)=C(C(=O)OCC(C)C)C1c1ccccc1[N+](=O)[O-] (centres undefined)
inactive: [2]
active: [1] 32.2 µM

CC(N)C(=O)OC(C)(C)Cc1ccc(Cl)cc1 (centres undefined)
inactive: all assays above

CN1[C@@H]2CC[C@H]1CC(OC(=O)C(CO)c1ccccc1)C2 (some centres undefined)
inactive: [1] | [2]

NC[C@@H]1O[C@H](C23CC4CC(CC(C4)C2)C3)Cc2c1ccc(O)c2O
inactive: [3] | [4] | [5] | [6]

CCCCCCOc1ccccc1C(N)=O
inactive: [1] | [2]

C=CC(N)CCC(=O)O (centres undefined)
inactive: all assays above

CCCCCCCCCCCC(=O)[O][Sn]([CH2]CCC)([CH2]CCC)[O]C(=O)CCCCCCCCCCC
active: [1] 9.07 µM
inactive: [2]

C#C[C@]1(O)CC[C@H]2[C@@H]3CCc4cc(O)ccc4[C@H]3CC[C@@]21C
inactive: [2]
active: [1] 12.8 µM

COc1cc(/C=C/C(=O)N2CCN(CC(=O)N3CCCC3)CC2)cc(OC)c1OC
inactive: [1] | [2]

CN1C2CCC1CC(OC(=O)C(O)c1ccccc1)C2 (centres undefined)
inactive: [3] | [4] | [5] | [6]

Nc1cc(-c2ccncc2)c[nH]c1=O
inactive: [1] | [2]

O=C(O)c1cc(O)c(O)c(O)c1
inactive: [1] | [2]

Nc1nc(Cl)nc2c1ncn2[C@@H]1O[C@H](COP(=O)(O)OP(=O)(O)OP(=O)(O)O)[C@@H](O)[C@H]1O
inactive: [3] | [4] | [5] | [6]

CC1(C)[C@@H](O)CC[C@]2(C)[C@H]3C(=O)C=C4[C@@H]5C[C@@](C)(C(=O)O)CC[C@]5(C)CC[C@@]4(C)[C@]3(C)CC[C@@H]12
inactive: [2]
active: [1] 8.09 µM

CCC1C(=O)OCC1Cc1cncn1C (centres undefined)
inactive: all assays above

Cc1ccccc1CNc1ncnc2c1ncn2C1OC(CO)C(O)C1O (centres undefined)
inactive: all assays above

C=CC(=O)c1ccc(CCCCCC)cc1
inactive: [3] | [4] | [5] | [6]

C#C[C@]1(O)CC[C@H]2[C@@H]3CCC4=Cc5oncc5CC4(C)[C@H]3CCC21C (some centres undefined)
inactive: [3] | [4] | [5] | [6]

CCCCCCCCCCCCCCCCCC(=O)O
inactive: [1] | [2]

COc1ccc(/C=C/C(=O)Nc2ccccc2C(=O)O)cc1OC
not listed: [7]
inactive: all other assays above

C=C(Nc1ccc(OCC)cc1)Nc1ccc(OCC)cc1
inactive: [1] | [2]

O=C(O)/C=C/C(O)c1ccc(Cl)cc1 (centres undefined)
inactive: all assays above

CCCOC(=O)c1ccc(O)cc1
inactive: [1] | [2]

CC(=O)[C@]1(O)Cc2c(O)c3c(c(O)c2[C@@H](O[C@H]2C[C@H](N)[C@H](O)[C@H](C)O2)C1)C(=O)c1c(O)cccc1C3=O
active: [2] 0.398 µM

[O-][n+]1ccccc1SSc1cccc[n+]1[O-]
active: [1] 0.361 µM | [2] 1.12 µM

CN1[C@@H](CC(=O)c2ccccc2)CCC[C@H]1C[C@H](O)c1ccccc1
inactive: all assays above

O=C(CCN1CCN(CCO)CC1)N1c2ccccc2Sc2ccc(C(F)(F)F)cc21
inactive: [2]

N=c1ccn2c(n1)O[C@H]1[C@H](O)[C@@H](CO)O[C@H]12
active: [1] 14.4 µM | [2] 14.1 µM
inactive: all other assays above

Oc1c(Br)cc(Br)c2cccnc12
inactive: [1]
active: [2] 19.9 µM

C=CCN1C(=O)C(CC(C)C)NC1=S (centres undefined)
inactive: [1] | [2]

CC1OC1P(=O)(O)O (centres undefined)
not listed: [2] | [3]
inactive: all other assays above

O=C(O)COc1ccc(C(=O)c2cccs2)c(Cl)c1Cl
inactive: [1] | [2]

COc1cc(CNC(=O)CCCC/C=C/C(C)C)ccc1O
inactive: [2]

CCCn1c(=O)c2[nH]c(-c3ccc(OCC(=O)NCCN)cc3)nc2n(CCC)c1=O
not listed: [1] | [2]
inactive: all other assays above

C[N+]1(C)C2CC(OC(=O)[C@H](CO)c3ccccc3)CC1C1OC12 (some centres undefined)
not listed: [1] | [2]
inactive: all other assays above

NC(N)=NC(=O)c1nc(Cl)c(N2CCCCCC2)nc1N
not listed: [1] | [2]
inactive: all other assays above

O=C(c1ccc(Cl)cc1)N1CCN(c2ccc([N+](=O)[O-])c3ncccc23)CC1
not listed: [1] | [2]
inactive: all other assays above

N=C(N)SCCc1ccc(CCSC(=N)N)cc1
not listed: [1] | [2]
inactive: all other assays above

O=C(O)[C@@H]1C[C@@H](C(=O)O)N1
not listed: [1] | [2]
inactive: all other assays above
